Test systems include HCT-15 colon; HT29 colon; SNB-75 CNS; SNB-19 CNS; U251 CNS; PC-3 prostate; SK-MEL-5 melanoma; UACC-62 melanoma; LOX IMVI melanoma; SK-MEL-28 melanoma; SK-MEL-2 melanoma; EKVX NSCLC; SN12C renal; UO-31 renal; TK-10 renal; ACHN renal; CAKI-1 renal; A498 renal; CCRF-CEM leukemia; MOLT-4 leukemia.
What all share (assay): NCI-60 one-dose screen, 48 h (100 = growth as untreated, 0 = no growth, -100 = all killed)
Common to all, as to settings: 10 µM unless noted

This is part of a sample that, as a whole, favours compounds with a hit. Of some 83,000 tested, about 20% had one in any assay.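 Values shown are percent growth following 48 h exposure of cells in 96-well plates to a single concentration of compound; below 10 was considered active.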 A number with no mark means an inactive call. Activity calls are given as the source filed them.

For the compound `COc1ccc(C(O)c2cc3c(N)c(C(=O)Nc4cccc5ccccc45)sc3nc2C)cc1` (stereo not given), the growth in the test on HCT-15 colon is 6.45% (active); with HT29 colon, 6.41% (active); in the test with SNB-75 CNS, 32.5%; with SNB-19 CNS, 25%; in the test on U251 CNS it was 20.1%; in the test on PC-3 prostate, 14.1%. Moreover, the growth in the test on SK-MEL-5 melanoma is -47.4% (active); with UACC-62 melanoma, 18.6%; in the test with LOX IMVI melanoma it was 19.1%; in the test with SK-MEL-28 melanoma, 57.6%; in the test on SK-MEL-2 melanoma it was 35.8%; in the test on EKVX NSCLC, 41.8%. Besides, the growth was 14.4% with SN12C renal; 25.8% in the test on UO-31 renal; 63.8% in the test on TK-10 renal; 22% with ACHN renal; 15.5% in the test on CAKI-1 renal; -13.1% (active) with A498 renal. In addition, the growth is 13.2% in the test on CCRF-CEM leukemia and 10.9% in the test on MOLT-4 leukemia.

With `c1ccc(-c2c(-c3ccccc3)[n+](Cc3ccc4ccccc4c3)cn2Cc2ccc3ccccc3c2)cc1`, the growth was -93.3% (active) with HCT-15 colon; -89.9% (active) in the test with HT29 colon; -67.6% (active) in the test on SNB-75 CNS; -66.4% (active) in the test with SNB-19 CNS; -90% (active) with U251 CNS; -91.8% (active) with PC-3 prostate. In addition, the growth in the test with SK-MEL-5 melanoma was -100% (active); with UACC-62 melanoma, -73.2% (active); with LOX IMVI melanoma, -99.5% (active); with SK-MEL-28 melanoma, -91.5% (active); in the test with SK-MEL-2 melanoma, -79.4% (active); in the test with EKVX NSCLC it was -46.7% (active). The growth in the test with SN12C renal is -76% (active); in the test with UO-31 renal it was -22.4% (active); in the test with TK-10 renal, -81.2% (active); in the test on ACHN renal, -100% (active); in the test on CAKI-1 renal, -9.42% (active); in the test with A498 renal it was -95.4% (active). Moreover, the growth was -66% (active) with CCRF-CEM leukemia and -67.7% (active) with MOLT-4 leukemia.

With `COc1ccccc1S(=O)(=O)Nc1ccc2c3c(cc(CCC(=O)NCCCCNc4cccc5c4C(=O)N(C4CCC(=O)NC4=O)C5=O)cc13)C(=O)N2C` (stereo not given), the growth is 68.4% in the test on HCT-15 colon; 48.4% in the test on HT29 colon; -26.1% (active) in the test with SNB-75 CNS; 7.56% (active) in the test with SNB-19 CNS; 61.4% with U251 CNS; 3.96% (active) in the test with PC-3 prostate. Besides, the growth was -33% (active) in the test with SK-MEL-5 melanoma; 43.9% in the test on UACC-62 melanoma; 21.4% with LOX IMVI melanoma; 13.3% in the test on SK-MEL-28 melanoma; 11% in the test on SK-MEL-2 melanoma; 71% in the test with EKVX NSCLC. The growth in the test on SN12C renal is 7.95% (active); in the test on UO-31 renal, 55.2%; in the test with TK-10 renal, 58%; with ACHN renal, 92.4%; in the test on CAKI-1 renal it was 37.5%; with A498 renal, 15.6%. Further, the growth in the test on CCRF-CEM leukemia was -0.604% (active); with MOLT-4 leukemia it was 0.837% (active).

On to `COC(=O)c1ccc2cc(OC)c(OC)cc2c1`, for which the growth in the test with HCT-15 colon was 100%; in the test on HT29 colon it was 90.7%; in the test on SNB-75 CNS, 97.8%; with SNB-19 CNS, 99.5%; with U251 CNS, 95.7%; in the test with PC-3 prostate, 92.1%. The growth with SK-MEL-5 melanoma is 108%; in the test on UACC-62 melanoma it was 104%; in the test on LOX IMVI melanoma it was 109%; in the test with SK-MEL-28 melanoma it was 102%; with SK-MEL-2 melanoma it was 134%; in the test on EKVX NSCLC, 84.8%. The growth in the test on SN12C renal was 104%; in the test with UO-31 renal it was 100%; in the test with TK-10 renal it was 103%; with ACHN renal, 106%; with CAKI-1 renal, 91.6%; in the test on A498 renal, 75.4%. The growth in the test with CCRF-CEM leukemia was 91%; in the test with MOLT-4 leukemia, 85.8%.

Regarding `N#Cc1c(-c2ccccc2)nc2c(c(-c3ccc(Cl)cc3)nn2-c2ccccc2)c1-c1ccc([N+](=O)[O-])cc1`, the growth was 99.4% in the test on HCT-15 colon; 93.5% in the test with HT29 colon; 88.3% in the test with SNB-75 CNS; 90.9% with SNB-19 CNS; 95.3% with U251 CNS; 88.7% with PC-3 prostate. In addition, the growth was 99.2% in the test with SK-MEL-5 melanoma; 86.5% in the test with UACC-62 melanoma; 94.7% in the test with LOX IMVI melanoma; 102% in the test on SK-MEL-28 melanoma; 104% in the test on SK-MEL-2 melanoma; 103% in the test on EKVX NSCLC. The growth in the test on SN12C renal was 105%; in the test on UO-31 renal, 81.2%; with TK-10 renal, 121%; in the test on ACHN renal, 97.5%; in the test with CAKI-1 renal it was 79%; in the test with A498 renal it was 99.7%. The growth with CCRF-CEM leukemia was 90.6%; in the test with MOLT-4 leukemia, 97.1%.

In the case of `N#Cc1c(-c2cccc(Cl)c2)cc(-c2cccnc2)[nH]c1=O`, the growth is 44.8% with HCT-15 colon; 115% in the test with HT29 colon; 61.1% in the test with SNB-75 CNS; 67.9% in the test on SNB-19 CNS; 71.8% in the test on U251 CNS; 87.3% in the test with PC-3 prostate. Also, the growth in the test on SK-MEL-5 melanoma is 67.1%; with UACC-62 melanoma, 36.6%; in the test with LOX IMVI melanoma, 81.2%; in the test on SK-MEL-28 melanoma it was 64.4%; in the test on SK-MEL-2 melanoma, 79.7%; with EKVX NSCLC, 100%. The growth is 82.6% in the test with SN12C renal; 64.3% in the test on UO-31 renal; 127% in the test on TK-10 renal; 89% in the test with ACHN renal; 72.8% with CAKI-1 renal; 101% in the test on A498 renal. Further, the growth is 71.5% in the test on CCRF-CEM leukemia and 72.1% in the test with MOLT-4 leukemia.

For the compound `O=c1oc2ccccc2cc1-c1nn(-c2ccccc2)cc1-c1nn[nH]n1`, the growth was 100% in the test on HCT-15 colon; 104% in the test on HT29 colon; 76.2% with SNB-75 CNS; 98% in the test on SNB-19 CNS; 104% in the test on U251 CNS; 91.5% with PC-3 prostate. Moreover, the growth with SK-MEL-5 melanoma is 102%; in the test with UACC-62 melanoma, 93.3%; in the test with LOX IMVI melanoma, 89%; with SK-MEL-28 melanoma it was 107%; in the test on SK-MEL-2 melanoma, 104%; with EKVX NSCLC, 99.4%. The growth in the test with SN12C renal is 96.2%; in the test with UO-31 renal, 78.4%; in the test with TK-10 renal, 101%; in the test with ACHN renal, 99.9%; in the test on CAKI-1 renal, 87.6%; in the test on A498 renal, 95.1%. Also, the growth is 104% in the test on CCRF-CEM leukemia and 99% in the test on MOLT-4 leukemia.

With `C=C(C)[C@@H]1CC[C@]2(C(=O)Nc3ccccn3)CC[C@]3(C)[C@H](CC[C@@H]4[C@@]5(C)CCCNC(C)(C)[C@@H]5CC[C@]43C)[C@@H]12`, the growth in the test on HCT-15 colon was 13.1%; with HT29 colon, 4.13% (active); in the test on SNB-75 CNS, 33.4%; in the test on SNB-19 CNS it was 25%; in the test on U251 CNS, 10.4%; in the test on PC-3 prostate, 17.3%. In addition, the growth with SK-MEL-5 melanoma was -96.5% (active); with UACC-62 melanoma it was 36.1%; in the test with LOX IMVI melanoma it was 10.9%; with SK-MEL-28 melanoma, 31.9%; in the test on SK-MEL-2 melanoma, 41.2%; with EKVX NSCLC, 25.3%. Moreover, the growth in the test with SN12C renal is 20.8%; with UO-31 renal, 55.9%; in the test on TK-10 renal, 28.4%; with ACHN renal, 33.4%; with CAKI-1 renal, 34.8%; in the test on A498 renal, 18.9%. Moreover, the growth with CCRF-CEM leukemia is 9.61% (active); with MOLT-4 leukemia, -0.121% (active).

These data come from PubChem BioAssay (NCI).
